Assay [1] has as its target Calcium and integrin-binding protein 1 (Homo sapiens) (UniProt Q99828). Description: Primary qHTS for Identification of Calcium Integrin Binding Protein 1 (CIB1) Competitor (AID 1508620).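 Also: GST tagged CIB1 binding a fluorescein labelled alphaIIb integrin peptide tracer; top concentration of the series differs between compounds; % is scaled to controls: 0 for no effect and ±100 for the full control effect.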 Conditions: CIB1-GST / FITC-alphaIIb peptide fluorescence polarization; series mostly up to 57.7 µM. In outline: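 CIB1-GST (1 uM final) and compound incubated 15 min at room temperature before adding FITC-alphaIIb peptide tracer (100 nM final). Competition for binding read by fluorescence polarization (ex 480, em 540) after another 15 min at room temperature.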
(qHTS replaces the single test concentration by a dilution series.)

A short description of assay [2]: Primary qHTS for inhibitors of nuclear receptor binding SET domain protein 2 (NSD2) in an isogenic RCH-ACV NSD2 p.E1099K mutant (9B) (AID 1645876). Also: nearly all actives have a fitted effect of over 70% in size. As to activity change, negative = viability loss: % is scaled to controls: 0 for no effect and ±100 for the full control effect. Conditions: RCH-ACV NSD2 E1099K (9B) viability, CellTiter-Glo, 72 h; series mostly up to 44.9 µM.
Assay [3] is described as follows: Primary qHTS for inhibitors of nuclear receptor binding SET domain protein 2 (NSD2) in an RCH-ACV wild type WT cells (2C) (AID 1645877). Also: nearly all actives have a fitted effect of over 70% in size. As to activity change, negative = cell killing: % is scaled to controls: 0 for no effect and ±100 for the full control effect. To be noted: RCH-ACV (leukaemia line) NSD2 WT (2C) viability, CellTiter-Glo, 72 h; series mostly up to 44.9 µM.
For assay [4], the target named is Catechol O-methyltransferase (Homo sapiens) (UniProt P21964). Description: Confirmatory Screen for Target Class Profiling of Small Molecule Inhibitors of Methyltransferases (AID 1745852). As to activity change, negative = inhibition: % is scaled to controls: 0 for no effect and ±100 for the full control effect. Conditions: MTase-Glo luminescence, SAH detection, recombinant enzyme; measured here: COMT max response; stronger effect = lower value.
Catechol O-methyltransferase (Homo sapiens), sequence (P21964 whole entry, looked up): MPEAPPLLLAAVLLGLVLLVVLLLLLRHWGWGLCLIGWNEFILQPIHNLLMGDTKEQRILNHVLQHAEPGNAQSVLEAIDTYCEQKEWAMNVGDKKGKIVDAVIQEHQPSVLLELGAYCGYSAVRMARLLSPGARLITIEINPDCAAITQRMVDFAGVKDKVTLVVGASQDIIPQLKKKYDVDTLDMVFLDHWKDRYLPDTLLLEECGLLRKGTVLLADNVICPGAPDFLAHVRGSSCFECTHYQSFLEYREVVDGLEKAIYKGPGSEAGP
Assay [5] has as its target Guanidinoacetate N-methyltransferase (Homo sapiens) (UniProt Q14353). Described as above. Conditions: MTase-Glo luminescence, SAH detection, recombinant enzyme; activity change, negative = inhibition: at 57.3 µM (top of the series) unless noted.
Assay [6] has as its target Nicotinamide N-methyltransferase (Homo sapiens) (UniProt P40261). The description is as above. To be noted: MTase-Glo luminescence, SAH detection, recombinant enzyme; measured here: NNMT max response; stronger effect = lower value.
Assay [7] has as its target Phenylethanolamine N-methyltransferase (Homo sapiens) (UniProt P11086). The description is as above. To be noted: MTase-Glo luminescence, SAH detection, recombinant enzyme; measured here: PNMT max response; stronger effect = lower value.

This is an account of results in PubChem BioAssay (NCATS).

Structures are written as SMILES. Results filed as inconclusive are left out. Calls of active or inactive are those of the source. Calls follow the shape of the dose curve; as a rule, active = well fitted curve in the direction sought with a large enough effect; inconclusive = small, poorly fitted or top-dose-only effect, or another doubt; inactive = no such curve, though single readings can be large; an effect the other way counts as inactive or inconclusive. Where a SMILES comes first, the peptide text is derived from it. The star is where a group is joined. AMC = Cc1cc(=O)oc2cc(N*)ccc12; Cbz = O=C(OCc1ccccc1)*

Calcium and integrin-binding protein 1 (Homo sapiens), sequence (Q99828 whole entry, looked up): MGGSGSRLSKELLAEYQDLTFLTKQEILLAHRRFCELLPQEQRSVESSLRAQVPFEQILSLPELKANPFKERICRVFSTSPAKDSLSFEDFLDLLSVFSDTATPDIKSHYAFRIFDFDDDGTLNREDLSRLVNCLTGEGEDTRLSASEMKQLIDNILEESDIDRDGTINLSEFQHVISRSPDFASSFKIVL
Phenylethanolamine N-methyltransferase (Homo sapiens), sequence (P11086 whole entry, looked up): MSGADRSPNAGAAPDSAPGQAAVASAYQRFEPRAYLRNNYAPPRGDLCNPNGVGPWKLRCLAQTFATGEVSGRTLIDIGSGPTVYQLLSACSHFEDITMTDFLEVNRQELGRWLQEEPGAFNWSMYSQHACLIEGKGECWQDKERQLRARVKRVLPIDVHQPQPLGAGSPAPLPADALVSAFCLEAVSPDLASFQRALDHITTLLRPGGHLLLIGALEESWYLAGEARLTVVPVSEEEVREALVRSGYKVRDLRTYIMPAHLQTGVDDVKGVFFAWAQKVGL
Nicotinamide N-methyltransferase (Homo sapiens), sequence (P40261 whole entry, looked up): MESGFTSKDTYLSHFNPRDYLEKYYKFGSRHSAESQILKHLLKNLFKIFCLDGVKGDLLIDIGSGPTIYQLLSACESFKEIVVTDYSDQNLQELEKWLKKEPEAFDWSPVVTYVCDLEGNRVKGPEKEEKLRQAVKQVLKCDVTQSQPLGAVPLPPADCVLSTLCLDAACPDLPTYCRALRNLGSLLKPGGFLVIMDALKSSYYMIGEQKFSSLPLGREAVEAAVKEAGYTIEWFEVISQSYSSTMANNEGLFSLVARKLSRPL

As to `CC(=O)c1c(C)cccc1O[C@@H]1O[C@H](CO)[C@@H](O)[C@H](O)[C@H]1O`, the Potency entry in assay [1], in assay [2] and in assay [3] was “inactive” in each case. The activity is -68.9% in assay [4], -4.15% in assay [6] and -3.91% in assay [7]. Further, the activity change, negative = inhibition in assay [5] is -2.96%.
Consider `C[C@]1(C2CCCC2)Cc2cc(OCC(=O)O)c(Cl)c(Cl)c2C1=O`, for which the Potency result in assay [1], in assay [2] and in assay [3] was “inactive” each time. For the same molecule, the results for the activity in assay [4], in assay [6] and in assay [7] were -5.66%, -48.2% and -6.93%, respectively. The activity change, negative = inhibition in assay [5] is -6.29%.
On to `O=C(O)CC(CCc1ccccc1)OC1OC(CO)C(O)C(O)C1O` (configuration not stated), for which the Potency result in assay [1], in assay [2] and in assay [3] was “inactive” throughout. Further, the values for the activity in assay [4], in assay [6] and in assay [7] were -76.5%, -1.93% and -2.51%, respectively. The activity change, negative = inhibition in assay [5] was -3.69%.
Regarding `COCc1c(O)c(C(=O)O)c(C)c2c1OC(=O)c1c(C)cc(O)c(CO)c1O2`, the Potency entry in assay [1], in assay [2] and in assay [3] was “inactive” throughout. Also, the activity was -62.5% in assay [4], -3.54% in assay [6] and -4.35% in assay [7]. Also, the activity change, negative = inhibition in assay [5] was -4.52%.
For `CC1=CCC(O)C2(C)CCC3C(C)C(=O)OC3C12` (configuration not stated), the Potency entry in assay [1], in assay [2] and in assay [3] was “inactive” throughout. Also, the activity in assay [4] is -77%; in assay [6], 2.91%; in assay [7], -2.6%. In addition, in assay [5], the activity change, negative = inhibition amounted to 0%.
`O=C(/C=C/c1ccc(O)cc1)OC[C@@]1(O)C=C[C@@H]2C(C(=O)O)=CO[C@@H](O[C@@H]3O[C@H](CO)[C@@H](O)[C@H](O)[C@H]3O)[C@@H]21`: the Potency result in assay [1], in assay [2] and in assay [3] was “inactive” throughout. The activity was -58.3% in assay [4], -1.35% in assay [6] and 0.204% in assay [7]. Moreover, the activity change, negative = inhibition in assay [5] was found to be 0.0203% [at 29.8 µM].
For `CC1(C)C2CCC1(C)C(OC(=O)C(O)(CC(=O)O)CC(=O)O)C2` (configuration not stated), the Potency entry in assay [1], in assay [2] and in assay [3] was “inactive” each time. Moreover, the figures for the activity in assay [4], in assay [6] and in assay [7] were -73.1%, 1.63% and 2.73%, respectively. The activity change, negative = inhibition in assay [5] came out at 0%.
As to `C=C1C(=O)O[C@@H]2CC(C)=C([C@@H](C)CCCOC(C)=O)[C@@H](O)[C@H]12`, the Potency entry in assay [1], in assay [2] and in assay [3] was “inactive” throughout. Moreover, the values for the activity in assay [4], in assay [6] and in assay [7] were -78.5%, -0.922% and -2.38%, respectively. Besides, the activity change, negative = inhibition in assay [5] amounted to 1.58%.
In the case of `C=C(C(=O)O)[C@@H]1CC[C@H](C)[C@@H]2CC(=O)C(C)=C2C1`, the Potency entry in assay [1], in assay [2] and in assay [3] was “inactive” throughout. For the same molecule, the activity is -63.8% in assay [4], -2.63% in assay [6] and -9% in assay [7]. The activity change, negative = inhibition in assay [5] was 1.33%.
Consider `COc1cc(C2Oc3c(OC)cc(CCCO)cc3C2CO)ccc1O` (configuration not stated), for which the Potency entry in assay [1], in assay [2] and in assay [3] was “inactive” in each case. For the same molecule, the activity in assay [4] was -80.9%; in assay [6], -9.4%; in assay [7], -8.69%. In addition, the activity change, negative = inhibition in assay [5] is -2.79%.
Consider `CSC(=O)OCC1=C[C@@H]2OC(=O)C3=CO[C@@H](O[C@@H]4O[C@H](CO)[C@@H](O)[C@H](O)[C@H]4O)[C@H]1[C@@H]32`, for which the Potency result in assay [1], in assay [2] and in assay [3] was “inactive” throughout. In addition, the activity in assay [4] is -58.6%; in assay [6] it was -7.9%; in assay [7] it was -7.61%. Besides, in assay [5], the activity change, negative = inhibition is -9.29% [at 29.8 µM].
For the molecule `Cc1cc(=O)oc2cc(NC(=O)[C@H](CCC(=O)O)NC(=O)[C@H](CC(C)C)NC(=O)[C@H](CC(C)C)NC(=O)OCc3ccccc3)ccc12` (Cbz-Leu-Leu-Glu-{AMC}), the Potency result in assay [1], in assay [2] and in assay [3] was “inactive” throughout. The activity is -1.08% in assay [4], -71.3% in assay [6] and -1.44% in assay [7]. The activity change, negative = inhibition in assay [5] stood at 0%.
In the case of `CC(C)(O)C1CC=C(C(=O)OC[C@H]2O[C@@H](OC(=O)C3=CCC(C(C)(C)O)CC3)[C@H](O)[C@@H](O)[C@@H]2O)CC1` (some centres not stated), the Potency result in assay [1], in assay [2] and in assay [3] was “inactive” each time. For the same molecule, the activity in assay [4] is -62.1%; in assay [6] it was -5.04%; in assay [7] it was -5.85%. Besides, the activity change, negative = inhibition in assay [5] is -9.84% [at 29.8 µM].
In the case of `CC(=O)OC1CC(=O)C2(C)C3CC4=C(OC(C)CC4=O)OC3(C)CCC2C1(C)C` (configuration not stated), the Potency result in assay [1], in assay [2] and in assay [3] was “inactive” throughout. For the same molecule, the activity was -40.9% in assay [4], -81.2% in assay [6] and 0.0652% in assay [7]. In addition, the activity change, negative = inhibition in assay [5] was found to be 0.0637% [at 29.8 µM].
As to `C=C(C(=O)O)[C@H]1C[C@]2(C)C(=O)CC[C@]23O[C@H]1C[C@@H]3C`, the Potency entry in assay [1], in assay [2] and in assay [3] was “inactive” in each case. Besides, the activity in assay [4] was -84.1%; in assay [6], -2.06%; in assay [7] it was -0.38%. For the same molecule, in assay [5], the activity change, negative = inhibition is -1.21%.
For `CC1(CO)CC(O)C2(C)CCC3(C)C(=CCC4C5(C=O)CCC(OC6OC(C(=O)O)C(O)C(O)C6OC6OC(C(=O)O)C(O)C(O)C6O)C(C)(C)C5CCC43C)C2C1` (configuration not stated), in assay [1], the Potency result was “inactive”. In addition, the activity change, negative = viability loss in assay [2] is -5.71% [at 9.23 µM] (inactive). Further, in assay [3], the activity change, negative = cell killing is -0.213% [at 9.23 µM] (inactive). For the same molecule, the activity was -73.8% in assay [4], -0.108% in assay [6] and 1.8% in assay [7]. Moreover, the activity change, negative = inhibition in assay [5] worked out at 0.442% [at 19.1 µM].
